Assay results as given in PubChem BioAssay AID1851 (National Center for Advancing Translational Sciences (NCATS), 2009).
The whole screen tested about 16,000 compounds, of which about 4,000 (25%) were called active. Roughly 26% stayed inconclusive and do not appear here. Calls come from the whole dose curve; as a rule, active = well fitted curve in the direction sought with a large enough effect; inconclusive = small, poorly fitted or top-dose-only effect, or effect the other way; inactive = no such curve, though single readings can be large or run the other way. Not all results are given here.

Target: Cytochrome P450 2C9 (Homo sapiens) (UniProt P11712)
Sequence (P11712 whole entry, looked up): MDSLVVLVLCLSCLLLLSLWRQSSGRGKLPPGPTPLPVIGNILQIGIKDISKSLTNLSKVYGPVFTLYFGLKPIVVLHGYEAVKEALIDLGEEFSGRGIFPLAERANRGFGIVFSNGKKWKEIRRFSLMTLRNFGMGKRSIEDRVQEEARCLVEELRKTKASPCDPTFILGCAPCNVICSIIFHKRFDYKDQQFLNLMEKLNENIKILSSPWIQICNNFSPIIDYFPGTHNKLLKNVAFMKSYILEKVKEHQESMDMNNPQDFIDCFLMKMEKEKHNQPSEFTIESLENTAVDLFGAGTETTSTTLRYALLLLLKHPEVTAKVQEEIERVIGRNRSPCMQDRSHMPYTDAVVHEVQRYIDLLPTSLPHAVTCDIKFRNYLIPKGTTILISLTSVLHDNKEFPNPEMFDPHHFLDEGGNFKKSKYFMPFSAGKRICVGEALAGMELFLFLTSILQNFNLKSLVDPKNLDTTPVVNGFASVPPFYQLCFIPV
Test: Cytochrome panel assay with activity outcomes
Settings: recombinant CYP, pro-luciferin dealkylation, luminescence, p450-cyp2c9; series mostly up to 57.1 µM; activity, negative = inhibition: at the top concentration
% is set by controls: 0 for no effect and ±100 for the full control effect.

activity, negative = inhibition, inactive:
CC1=N[C@@](C)(COC(=O)[C@]2(C)N[C@](C)(CO)CO2)COC1=O 11% [at 11.4 µM]
COc1ccc(NC(=O)N2CC3(CCN(C(=O)c4cnccn4)CC3)C2)cc1 7.59%
C/C(=N\OC(=O)c1ccc(F)cc1)c1nccs1 -20.9%
COc1ccc(NC(=O)N2CCC3(CC2)CCN(C(=O)c2cccc(F)c2)CC3)cc1 -15.4%
Cl/C(=C\n1cncn1)c1ccc(Cl)cc1Cl 5.68%
C/C(=N\NC(=O)CC1N=C(Cc2ccccc2)NNC1=O)c1ccc(Cl)cc1Cl (stereo not drawn) -30%
CC[C@H](CN(C)C)C(=O)c1ccco1 0.0002% [at 11.4 µM]
CN1CCN(c2ccc([N+](=O)[O-])cc2S(=O)(=O)N2CCOCC2)CC1 -10.1%
C#CCOCCCC(=O)O 14.4% [at 11.4 µM]
O=S(=O)(c1ccc(F)cc1)N1CCCC(CO)C1 (stereo not drawn) -17.2%
CC(C)N=C(Nc1ccc(Cl)cc1)c1cccnc1 -21.8%
COc1cccc(-c2cc(NCc3ccc(OC)cc3OC)ncn2)c1 -18.3% [at 2.29 µM]
CNc1ncnc2c1ncn2[C@@H]1O[C@@H](CO)[C@H](O)[C@@H]1O -1.43%
Cc1ccc(CNC(=O)COC(=O)c2cnccn2)cc1 4.39%
COc1ccc(CCN2C(=NC(=O)CCC(=O)O)SC3CS(=O)(=O)CC32)cc1 (stereo not drawn) -18.3%
Cc1ccc(C)c(NC(=O)Cn2nnc(C(=O)NCc3cccs3)c2N)c1 -22%
CCCCCCN1Cc2ccccc2C1 4.38%
CC(C)=CCC/C(C)=C/CO/N=C1/C[C@@H](O)[C@@H](O)[C@@H]2[C@@H]3C(=O)N(C[C@@H]4CCCO4)C(=O)[C@H]3CC[C@@H]12 9.34% [at 11.4 µM]
CC(C)[C@](N)(C(=O)O)c1ccccc1 -6.77% [at 11.4 µM]
Cc1ccc(N=Nc2ccc(N)cc2C)c(S(N)(=O)=O)c1 -8.16% [at 11.4 µM]
OC[C@H]1O[C@H](n2cnc3c(NC4CCCC4)nc(Cl)nc32)[C@@H](O)[C@@H]1O -9.28%
CCCN1C2=NCCCN2c2ccccc21 -8.01%
COc1cc(CNCc2ccccn2)ccc1OCc1ccc(Cl)cc1Cl -15.6%
Cn1cccc1C(=O)N1CCC2(CC1)CCN(c1ccccc1)CC2 10.5%
COc1ccc(CCN(C)CCC(=O)Nc2c(C)cc(C)cc2C)cc1OC -24.7%
CN(Cc1ccco1)c1ncncc1-c1ccccc1C(F)(F)F -7.74% [at 2.29 µM]
CO[C@H]1COC(=O)CCC[C@H](C)[C@H](OC)COC(=O)C/C=C\[C@@H]1C 25.3% [at 11.4 µM]
O=C(N/N=C\c1cccc(O)c1)c1ccncc1 1.23% [at 11.4 µM]
CN(Cc1ccco1)c1nc(-c2ccccc2C(F)(F)F)nc2ccccc12 -1.38% [at 2.29 µM]
COC(=O)CCCC(=O)O -1.69% [at 11.4 µM]
COc1ccc(C[C@@](C)(N)C(=O)O)cc1OC -19.4% [at 25.6 µM]
O=c1ccnc(SCc2ccc(Cl)cc2)[nH]1 -29.9% [at 11.4 µM]
O=C(O)C(=O)/C=C(\O)c1ccc(Br)cc1 -19.1% [at 11.4 µM]
Oc1ccc(Cn2c(-c3ccc(O)cc3)nc3ccccc32)cc1 9.3% [at 11.4 µM]
CN1CCN(c2cc(-c3ccc(N(C)C)cc3)ncn2)CC1 14.3% [at 2.29 µM]
CC(C)(C)NCC[C@@H](O)c1cc(C(F)(F)F)nc2c(C(F)(F)F)cccc12 3.88% [at 11.4 µM]
CN(C)C(=O)c1ccc(-c2cncnc2NCCc2cnc[nH]2)cc1 -10.2% [at 2.29 µM]
COc1ncc2nc(-c3cn(C)c4ccccc34)c(=O)n(C)c2n1 13.9%
CN(Cc1ccco1)c1cc(-c2ccoc2)ncn1 -1.76% [at 2.29 µM]
C[C@H]1/C=C\CC(=O)OC[C@H](C)C(=O)N2CCC[C@@H]2C(=O)OC1 4.32% [at 11.4 µM]
NNC(=O)[C@@H](O)[C@H](O)[C@H](O)CO -4.21% [at 11.4 µM]
CN(C)c1ccc(-c2nc(NC3CCNCC3)c3ccccc3n2)cc1 12.7% [at 2.29 µM]
CC(C)N(CC(=O)O)CC(=O)O -8.23% [at 11.4 µM]
Cc1ccc(N(Cc2ccccc2)Cc2ccccc2)cc1 -16.6% [at 11.4 µM]
O=C(O)c1ccc(Nc2ccnc3cc(Cl)ccc23)cc1O -1.26% [at 11.4 µM]
O=C1CCCC=C1[C@@H](O)COCc1ccccc1 3.8% [at 11.4 µM]
CN(C)C(=O)c1ccc(-c2nc(Nc3ccccc3)c3ccccc3n2)cc1 -13.3% [at 2.29 µM]
CCOC(=O)CCN1C(=O)[C@H]2[C@H]3[C@H](O)[C@H](O)C/C(=N/OC/C=C(\C)CCC=C(C)C)[C@H]3CC[C@@H]2C1=O 3.33% [at 11.4 µM]
N#Cc1cccc(-c2cc(NCc3ccccc3)ncn2)c1 10.6% [at 2.29 µM]
CC(C)[C@H](CO)Nc1nc(Nc2ccc(C(=O)O)c(Cl)c2)c2ncn(C(C)C)c2n1 15.2%
CC(C)Oc1cccc(-n2c(CCc3c[nH]c4ccc(Br)cc34)nc3ccccc3c2=O)c1 0.809%
COCCNc1ncnc2ccc(-c3ccccc3OC)cc12 16.9% [at 2.29 µM]
NCCc1nc(-c2nc(C(=O)O)cs2)cs1 -10.5% [at 11.4 µM]
COc1cccc(-c2nccc(NCc3cccnc3)n2)c1 0.577% [at 2.29 µM]
COc1ccccc1-c1cncnc1N1CCN(C)CC1 3.41% [at 2.29 µM]
O=C(COc1ccc(Cl)cc1Cl)N/N=C/CCc1ccccc1 -9.89%
C/C(=N\NC(=S)Nc1ccc(F)cc1)C1CC1 -19.9%
CC(C)C(=O)Nc1ccc(NC(=O)c2cccnc2)cn1 14.1%

AC50, active:
CC(/C=N/NC(=O)c1cccc([N+](=O)[O-])c1)=C\c1ccccc1 355 nM
COc1ccc(/C=N/NC(=O)c2cccc([N+](=O)[O-])c2)cc1OS(=O)(=O)c1ccc(C)cc1 891 nM
COc1cccc(/C=N/NC(=O)c2cccc([N+](=O)[O-])c2)c1OS(=O)(=O)c1ccc(C)cc1 3550 nM
Cc1cccc(N2CCN(C(=O)CSCc3c(C)noc3C)CC2)c1C 12600 nM
C/C(=C\c1ccco1)C1C(C#N)=C(N)Oc2n[nH]c(-c3ccccc3)c21 (stereo not drawn) 89.1 nM
O=C(NCCNc1ccc([N+](=O)[O-])cc1)c1ccccc1Br 14100 nM
Cc1ccc(NC(=O)CSCC(=O)Nc2ccc(N3CCOCC3)c(Cl)c2)cc1 5010 nM
Cc1ccc(NC(=O)c2cc(N3C(=O)C4CC=CCC4C3=O)ccc2N2CCOCC2)cc1Cl (stereo not drawn) 11200 nM
CCCC(=O)Nc1ccc2nc(SCC(=O)Nc3ccc(N4CCOCC4)c(Cl)c3)sc2c1 2240 nM
O=C(/C=C/c1ccco1)NC(=S)Nc1ccc(N2CCOCC2)c(Cl)c1 4470 nM
COc1cccc(/C(O)=C2/C(=O)C(=O)N(c3cc(C)on3)C2c2cccs2)c1 (stereo not drawn) 14100 nM
COc1ccc(C2/C(=C(/O)c3ccccc3)C(=O)C(=O)N2c2ccccn2)c(OC)c1 (stereo not drawn) 15800 nM
CNc1ncnc2ccc(-c3cccc(OC)c3)cc12 501 nM
COc1ccc2[nH]cc(CCNc3ncnc4ccc(-c5cccnc5)cc34)c2c1 1000 nM
Cc1cccc(CNc2ncnc3ccc(-c4ccc5c(c4)OCO5)cc23)c1 316 nM
COc1ccc2[nH]cc(CCNc3ncnc4ccc(-c5ccccc5C#N)cc34)c2c1 316 nM
COc1ccc2[nH]cc(CCNc3ncnc4ccc(-c5cccc(C#N)c5)cc34)c2c1 63.1 nM
COc1cccc(-c2ccc3ncnc(NCCc4c[nH]c5ccc(OC)cc45)c3c2)c1 398 nM
COc1ccc2[nH]cc(CCNc3ncnc4ccc(-c5ccc6c(c5)OCO6)cc34)c2c1 126 nM
COc1ccc2[nH]cc(CCNc3ncnc4ccc(-c5ccccc5OC)cc34)c2c1 251 nM
CC(C)[C@H](CO)Nc1nc(Nc2cc(N)cc(Cl)c2)c2ncn(C(C)C)c2n1 20000 nM
O=c1/c(=C\c2ccc(O)cc2)sc2n1C(c1ccccc1)C(c1ccccc1)=NN=2 (stereo not drawn) 3550 nM
COc1ccc([C@@H](Nc2ncccn2)c2cc3c(cc2O)OCO3)cc1 3160 nM
COc1ccc([C@@H](C)c2cc3c(cc2O)OCO3)cc1 1580 nM
CC(C/C=N/NC(=O)COc1cc(Cl)ccc1Cl)c1ccccc1 (stereo not drawn) 10000 nM
CC(C)C(=O)Nc1ccc(Sc2ccc(F)cc2)cc1 14100 nM

AC50, inactive:
CNCC[C@H](Oc1ccccc1C)c1ccccc1
C[C@H](N=C(NC#N)Nc1ccncc1)C(C)(C)C
CC(=O)N1CCC2(CCN(Cc3nccs3)CC2)CC1
CC(C)NC(=O)/C(=N\O)c1ccccc1
